Tests used:
Conditions in all cases: concentration: 1 μM,replicates: in singlicate; n = 1
[1] = system: TNNI3K
[2] = system: T1, TRKA
T1 construct: gene NTRK1

[3] = system: TRKB
[4] = system: T2, TRKC
T2 construct: gene NTRK3

[5] = system: TRPM6
[6] = system: TSSK1B
[7] = system: TSSK3
[8] = system: TTK
[9] = system: TXK
[10] = system: TYK2(JH1domain-catalytic)
[11] = system: TYK2(JH2domain-pseudokinase)
[12] = system: TYRO3
[13] = system: ULK1
[14] = system: ULK2
[15] = system: ULK3
[16] = system: T3, VEGFR2
T3 construct: gene KDR

[17] = system: T4, VPS34
T4 construct: gene PIK3C3

[18] = system: VRK2
[19] = system: WEE1
[20] = system: WEE2
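Also: KINOMEscan kinase panel screen.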

SMILES | %Inh [1] | %Inh [2] | %Inh [3] | %Inh [4] | %Inh [5] | %Inh [6] | %Inh [7] | %Inh [8] | %Inh [9] | %Inh [10] | %Inh [11] | %Inh [12] | %Inh [13] | %Inh [14] | %Inh [15] | %Inh [16] | %Inh [17] | %Inh [18] | %Inh [19] | %Inh [20]
C=CC(=O)Nc1cc2c(Nc3ccc(F)c(Cl)c3)ncnc2cc1OCCCN1CCOCC1 [GW781483] | 0% | 47% | 4% | 18% | 0% | 0% | 47% | 0% | 82% | 25% | 21% | 29% | 0% | 17% | 14% | 0% | 6% | 0% | 0% | 20%
Cc1ccc(-n2nc(C(C)(C)C)cc2NC(=O)Nc2ccc(OCCN3CCOCC3)c3ccccc23)cc1 [GW839464] | 0% | 32% | 70% | – | 0% | 10% | 0% | 31% | 13% | 0% | 0% | 37% | 0% | 0% | 0% | 37% | 21% | 0% | 0% | 14%
NC(=O)c1cc(-c2ccccc2)cc2c(C3CCNCC3)c[nH]c12 [GSK301362] | 10% | 51% | 0% | 4% | 33% | 27% | 22% | 24% | 0% | 69% | 99.7% | 1% | 23% | 29% | 18% | 0% | 0% | 0% | 14% | 11%
Nc1nc(Nc2ccccc2)cc(-c2ccc3c(N)n[nH]c3c2)n1 [GSK2225749] | 0% | 30% | 0% | 0% | 0% | 2% | 24% | 24% | 0% | 46% | 45% | 0% | 92.8% | 62% | 16% | 5% | 3% | 0% | 0% | 0%
Cl.Cl.Nc1nc(-c2ccc3c(N)n[nH]c3c2)cc(N2CCCC(NC(=O)c3ccccc3)C2)n1 (centres unmarked) [GSK2286775] | 0% | 0% | 0% | 0% | 46% | 13% | 10% | 0% | 100% | 0% | 38% | 0% | 11% | 2% | 36% | 9% | 0% | 0% | 18% | 0%
Cc1occc1-c1nc(N)c(OC[C@@H](N)Cc2c[nH]c3ccccc23)cc1-c1cc2c(C)n[nH]c2cn1 [GSK1660450] | 20% | 3% | 0% | 0% | 22% | 20% | 5% | 32% | 43% | 3% | 0% | 0% | 33% | 22% | 11% | 0% | 18% | 90.1% | 0% | 15%
CN(C)CC(O)COc1ccc(Nc2nccc(-c3cnn4nc(N5CCOCC5)ccc34)n2)cc1 (centres unmarked) [GW767488] | 0% | 81% | 31% | 45% | 33% | 5% | 65% | 57% | 3% | 66% | 97.3% | 10% | 98.8% | 96.3% | 61% | 20% | 95.4% | 0% | 8% | 0%
CC(C)N1C(=O)Cc2cc(Nc3ncc(C(F)(F)F)c(NCc4cccc(S(C)(=O)=O)c4)n3)ccc21 | 0% | 96.7% | 84% | 62% | 4% | 0% | 0% | 99.1% | 0% | 92.2% | 29% | 0% | 60% | 54% | 59% | 74% | 55% | 39% | 38% | 7%
C[C@@H]1CCN(C(=O)CC#N)C[C@@H]1N(C)c1ncnc2[nH]ccc12 | 0% | 0% | 0% | 0% | 0% | 0% | 0% | 0% | 1% | – | – | 0% | 0% | 0% | 0% | 0% | 0% | 0% | 0% | 2%
O=C(NCCNc1ccnc(NCc2ccc(F)cc2)n1)c1cc2ccccc2s1 [GSK1379944] | 69% | 0% | 0% | 22% | 1% | 16% | 4% | 0% | 11% | 2% | 10% | 4% | 3% | 0% | 0% | 0% | 0% | 0% | 3% | 19%
CCN(CC)CCCCNc1ncc2cc(-c3c(Cl)cccc3Cl)c(NC(=O)NC(C)(C)C)nc2n1 | 91.5% | 90% | 55% | 45% | 0% | 0% | 0% | 2% | 47% | 7% | 0% | 8% | 0% | 29% | 0% | 90.4% | 12% | 0% | 3% | 3%
CCn1c(-c2nonc2N)nc2c(C#CC(C)(C)O)nc(OCCN)cc21.Cl.Cl [GSK902056] | 0% | 0% | 0% | 0% | 0% | 23% | 85% | 0% | 36% | 17% | 9% | 0% | 33% | 0% | 13% | 0% | 0% | 0% | 6% | 15%
Cc1cc2cn[nH]c2cc1-c1cccc2c(N)c(C(N)=O)nnc12 | 0% | 51% | 66% | 54% | 75% | 0% | 28% | 34% | 95.4% | 71% | 65% | 15% | 28% | 30% | 50% | 13% | 19% | 21% | 12% | 29%
Cc1ccc2c(-c3ccncc3)c(-c3ccc(F)cc3)nn2c1.Cl [GW461484] | 5% | 18% | 0% | 2% | 8% | 9% | 9% | 0% | 0% | 0% | 2% | 0% | 7% | 0% | 23% | 2% | 0% | 0% | 3% | 1%
CN(C)CCOc1ccc(-c2cc(-c3c[nH]nc3-c3ccccn3)ccn2)cc1 [GW835314] | 12% | 0% | 0% | 32% | 2% | 0% | 0% | 0% | 8% | 31% | 21% | 8% | 0% | 31% | 4% | 6% | 0% | 0% | 0% | 11%
C[C@H]1Oc2cc(cnc2N)-c2c(nn(C)c2C#N)CN(C)C(=O)c2ccc(F)cc21 | 0% | 97.7% | 93.4% | 78% | 0% | 58% | 0% | 7% | 0% | 0% | 0% | 5% | 0% | 0% | 0% | 3% | 0% | 42% | 0% | 16%
Cl.Cl.NC[C@H](Cc1ccc(C(F)(F)F)cc1)NC(=O)c1cc(Br)c(-c2ccnc3[nH]ccc23)s1 [GSK1487252] | 13% | 86% | 67% | 74% | 0% | 0% | 2% | 10% | 0% | 3% | 16% | 0% | 5% | 19% | 6% | 34% | 0% | 0% | 0% | 0%
Cc1n[nH]c2ccc(-c3cc(OC[C@@H](N)Cc4ccccc4)cnc3-c3ccoc3)cc12.O=C(O)C(F)(F)F.O=C(O)C(F)(F)F [GSK507358] | 0% | 0% | 0% | 15% | 0% | 0% | 6% | 0% | 0% | 7% | 19% | 0% | 0% | 8% | 22% | 0% | 0% | 33% | 35% | 15%
Cl.Cl.NC[C@H](CC1CCCCC1)NC(=O)c1cc(Br)c(-c2ccnc3[nH]ccc23)s1 [GSK1581427] | 0% | 84% | 64% | 57% | 8% | 58% | 3% | 21% | 1% | 13% | 5% | 0% | 28% | 0% | 10% | 7% | 0% | 0% | 3% | 10%

Source: article PMC5540273 (PLoS ONE, 2017)
